# According to PubChem BioAssay (Tox21):
# Values without a mark were called inactive. Inconclusive results are not listed. Where a call stands in place of a potency, no number is given. The source made the active and inactive calls. Calls follow the shape of the dose curve; as a rule, active = well fitted curve in the direction sought with a large enough effect in the repeat runs; inconclusive = weak or mixed curves; inactive = no such curve, though single readings can be large; an effect the other way counts as inactive or inconclusive.
# Experiments:
# [1] = Human pregnane X receptor (PXR) small molecule agonists, qHTS cell viability counter screen (AID 1346977); also: nearly all actives have a fitted effect of over 50% in size
# Outline: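 HepG2 cells stably carrying the PXR-Luc reporter are cultured with 5% charcoal-stripped FBS and treated with compounds for 24hr. CellTiter-Fluor is added at 23hr and fluorescence is read after 1hr.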
# [2] = Caspase-3/7 induction in HepG2 cells by small molecules, qHTS assay (AID 1346978); also: nearly all actives have a fitted effect of over 15% in size
# Outline: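 Wild-type HepG2 cells, 2,000/well, settled 5 hr at 37 C and 5% CO2, then compound-treated for 17 hr; caspase-3/7 activity read by luminescent Caspase-Glo 3/7 after 30 min at room temperature.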
# [3] = Caspase-3/7 induction in CHO-K1 cells by small molecules, qHTS cell viability counter screen (AID 1346979); also: nearly all actives have a fitted effect of over 35% in size
# Outline: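 Seeding: 1,500 CHO-K1 cells/well. Rest: 5hr, 37C. Treatment: compounds in DMSO, 16hr. Read: CellTiter-Fluor, 1hr, fluorescence.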
# [4] = Caspase-3/7 induction in CHO-K1 cells by small molecules, qHTS assay (AID 1346980); also: nearly all actives have a fitted effect of over 15% in size
# Outline: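 Wild-type CHO-K1 cells exposed to compounds for 17hr at 37 C, 5% CO2. Caspase-3/7 activity then measured by Caspase-Glo 3/7 luminescence after 30min at room temperature.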
# [5] = Caspase-3/7 induction in HepG2 cells by small molecules, qHTS cell viability counter screen (AID 1346981); also: series mostly up to about 92 µM; nearly all actives have a fitted effect of over 30% in size
# Outline: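 Cell viability is measured as a cytotoxicity counter screen alongside the Caspase-Glo 3/7 readout in identical wells. Wild-type HepG2 cells are treated with test compounds for 16 hr at 37 C before CellTiter-Fluor addition and a 1-hr incubation.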
# [6] = target: Nuclear receptor subfamily 1 group I member 2 (Rattus norvegicus) (UniProt Q9R1A7); test: Rat pregnane X receptor (rPXR) activation by small molecules, qHTS assay (AID 1346983); details: rPXR luciferase reporter cells, One-Glo luminescence, 24 h; max activation: hits give high values; also: nearly all actives have a fitted effect of over 20% in size
# Sequence of Nuclear receptor subfamily 1 group I member 2 (Rattus norvegicus) (Q9R1A7 whole entry, looked up): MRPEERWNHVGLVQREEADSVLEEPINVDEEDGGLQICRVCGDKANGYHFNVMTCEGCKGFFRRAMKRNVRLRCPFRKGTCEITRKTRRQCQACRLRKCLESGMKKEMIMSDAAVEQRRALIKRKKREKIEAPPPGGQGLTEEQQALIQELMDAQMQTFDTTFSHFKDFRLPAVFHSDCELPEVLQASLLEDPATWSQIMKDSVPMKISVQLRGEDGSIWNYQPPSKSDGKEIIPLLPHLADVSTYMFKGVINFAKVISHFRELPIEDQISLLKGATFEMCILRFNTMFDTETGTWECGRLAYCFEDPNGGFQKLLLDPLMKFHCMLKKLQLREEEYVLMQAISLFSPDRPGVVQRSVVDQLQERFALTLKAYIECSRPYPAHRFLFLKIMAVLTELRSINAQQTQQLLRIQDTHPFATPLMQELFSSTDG
# Outline: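 Cell-based rPXR activation assay: rPXR cells, 2,000 per well, rested 5hr at 37 C, then exposed to compounds in DMSO for 24 hr at 37 C. Luciferase activity read by One-Glo luminescence after 30 min at room temperature.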
# [7] = target: Nuclear receptor subfamily 1 group I member 2 (Homo sapiens) (UniProt O75469); test: CYP3A4 induction through human pregnane X receptor (PXR) by small molecules, qHTS assay (AID 1346984); also: nearly all actives have a fitted effect of over 40% in size
# Sequence of Nuclear receptor subfamily 1 group I member 2 (Homo sapiens) (O75469 whole entry, looked up): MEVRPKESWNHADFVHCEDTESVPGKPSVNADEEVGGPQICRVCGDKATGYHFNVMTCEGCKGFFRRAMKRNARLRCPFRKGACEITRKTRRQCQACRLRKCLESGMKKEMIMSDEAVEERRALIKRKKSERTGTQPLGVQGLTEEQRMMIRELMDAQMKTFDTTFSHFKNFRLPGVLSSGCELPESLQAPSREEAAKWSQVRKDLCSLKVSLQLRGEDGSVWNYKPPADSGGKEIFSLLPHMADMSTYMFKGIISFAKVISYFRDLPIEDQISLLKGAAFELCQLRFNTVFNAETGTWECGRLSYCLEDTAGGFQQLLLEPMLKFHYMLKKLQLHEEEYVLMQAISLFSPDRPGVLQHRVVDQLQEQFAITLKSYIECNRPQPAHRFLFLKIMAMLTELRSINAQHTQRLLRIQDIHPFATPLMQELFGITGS
# Outline: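 Quantitative HTS in DPX-2 cells, i.e. HepG2 transfected with PXR response element and CYP3A4-promoter luciferase. Compounds in DMSO incubated 24hr at 37C; then P450-Glo CYP3A4 substrate, 3uM final, 3hr; One-Glo luminescence.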
# [8] = target: Nuclear receptor subfamily 1 group I member 2 (Homo sapiens) (UniProt O75469); test: Human pregnane X receptor (PXR) activation by small molecules, qHTS assay (AID 1346985); also: nearly all actives have a fitted effect of over 40% in size; also: potency is read from the fitted curve at half-maximal effect
# Outline: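 DPX-2 cells (HepG2 co-transfected with a PXR response element and a CYP3A4-promoter luciferase construct) were seeded at 2,000 per well, rested 5 hr at 37C, then exposed to DMSO-dissolved compounds for 24 hr. Activation was read as luciferase luminescence.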
# [9] = target: Cytochrome P450 2D6 (Homo sapiens) (UniProt P10635); test: Cytochrome P450 Family 2 Subfamily D Member 6 (CYP2D6) small molecule antagonists: luciferase reporter qHTS assay (AID 1671196); also: nearly all actives have a fitted effect of over 50% in size; also: potency is read from the fitted curve at half-maximal effect; as to activity change, negative = inhibition: series mostly up to about 120 µM
# Sequence of Cytochrome P450 2D6 (Homo sapiens) (P10635 whole entry, looked up): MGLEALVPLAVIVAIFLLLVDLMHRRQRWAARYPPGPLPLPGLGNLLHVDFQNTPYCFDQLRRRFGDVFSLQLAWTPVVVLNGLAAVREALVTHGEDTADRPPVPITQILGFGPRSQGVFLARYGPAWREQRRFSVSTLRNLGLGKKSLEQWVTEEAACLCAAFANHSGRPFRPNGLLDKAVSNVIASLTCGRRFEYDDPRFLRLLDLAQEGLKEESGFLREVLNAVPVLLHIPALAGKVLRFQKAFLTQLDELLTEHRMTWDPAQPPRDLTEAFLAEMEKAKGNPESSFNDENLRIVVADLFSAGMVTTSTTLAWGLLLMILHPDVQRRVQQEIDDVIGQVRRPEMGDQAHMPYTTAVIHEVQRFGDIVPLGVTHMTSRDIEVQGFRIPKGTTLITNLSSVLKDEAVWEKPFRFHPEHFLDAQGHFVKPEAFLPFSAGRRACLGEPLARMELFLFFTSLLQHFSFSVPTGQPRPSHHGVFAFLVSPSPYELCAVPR
# Outline: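 Enzyme and proluciferin substrate were first combined with test chemical for 10 min at room temperature. Adding NADPH regeneration solution started a 1 h reaction, stopped with luciferin detection reagent and read by luminescence 20 min later.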
# [10] = target: Nuclear receptor subfamily 1 group I member 2 (Homo sapiens) (UniProt O75469); test: Human pregnane X receptor (PXR) small molecule agonists, qHTS assay (AID 1346982); also: nearly all actives have a fitted effect of over 35% in size; also: potency is read from the fitted curve at half-maximal effect
# Outline: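 Cells: HepG2 stably carrying PXR-Luc. Medium held 5% charcoal-stripped FBS. Compounds in DMSO added after 5 hr plating, incubated 24 hr, then luminescence quantified with ONE-Glo.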
smiles,measurement,setting,value
CN1CCN(c2cc3c(nn2)Oc2ccccc2N3C)CC1,"activity change, negative = cytotoxicity",[1],8.08% [at 19 µM]
same,caspase activation,[2],-12.1% [at 19 µM]
same,"activity change, negative = cytotoxicity",[3],3.04% [at 19 µM]
same,caspase-3/7 activation,[4],-3.65% [at 19 µM]
same,"activity change, negative = cytotoxicity",[5],-0.441% [at 19 µM]
same,max activation,[6],8.97%
same,Potency,[7],inactive
same,Potency,[8],inactive
CCCCCCCCCCOc1cc2c(=O)c(C(=O)OCC)c[nH]c2cc1OCC,"activity change, negative = cytotoxicity",[1],-1.67% [at 8.39 µM]
same,caspase activation,[2],0.159% [at 8.39 µM]
same,"activity change, negative = cytotoxicity",[3],0.813% [at 8.39 µM]
same,caspase-3/7 activation,[4],1.97% [at 8.39 µM]
same,"activity change, negative = cytotoxicity",[5],2.55% [at 8.39 µM]
same,max activation,[6],-1.23%
same,Potency,[7],inactive
same,Potency,[8],inactive
same,"activity change, negative = inhibition",[9],-50% [at 10.5 µM]
CC12CCC(C(=O)C1=O)C2(C)C (stereo not given),Potency,[1],inactive
same,outcome,[2],inactive
same,Potency,[3],inactive
same,outcome,[4],inactive
same,Potency,[5],inactive
same,Potency,[10],inactive
same,Potency,[9],inactive
CO/N=C(\C(=O)N[C@@H]1C(=O)N2C(C(=O)O)=C(CSc3nc(=O)c(O)nn3C)CS[C@H]12)c1csc(N)n1,Potency,[1],inactive
same,outcome,[2],inactive
same,Potency,[3],inactive
same,outcome,[4],inactive
same,Potency,[5],inactive
same,max activation,[6],-3.34%
same,Potency,[7],inactive
same,Potency,[8],inactive
CNC(=O)Nc1ccc(Cl)c(Cl)c1,Potency,[1],inactive
same,outcome,[2],inactive
same,Potency,[3],inactive
same,outcome,[4],inactive
same,Potency,[5],inactive
same,Potency,[10],34.4 µM (active)
same,Potency,[9],inactive
Cc1ccnc(NS(=O)(=O)c2ccc(N)cc2)n1,Potency,[1],inactive
same,outcome,[2],inactive
same,Potency,[3],inactive
same,outcome,[4],inactive
same,Potency,[5],inactive
same,max activation,[6],-0.793%
same,Potency,[7],inactive
same,Potency,[8],inactive
same,Potency,[9],inactive
CCCCCCCCCCCCCCC(=O)O,Potency,[1],inactive
same,outcome,[2],inactive
same,Potency,[3],inactive
same,outcome,[4],inactive
same,Potency,[5],inactive
same,Potency,[10],inactive
same,Potency,[9],inactive
CCCCCC(C)N (stereo not given),Potency,[1],inactive
same,outcome,[2],inactive
same,Potency,[3],inactive
same,outcome,[4],inactive
same,Potency,[5],inactive
same,max activation,[6],-3.3%
same,Potency,[7],inactive
same,Potency,[8],inactive
same,Potency,[9],inactive
C1CCC2(CCCCO2)OC1,Potency,[1],inactive
same,outcome,[2],inactive
same,Potency,[3],inactive
same,outcome,[4],inactive
same,Potency,[5],inactive
same,Potency,[9],inactive
C=C(C)C(=O)OCC(O)CO (stereo not given),Potency,[1],inactive
same,outcome,[2],inactive
same,Potency,[3],inactive
same,outcome,[4],inactive
same,Potency,[5],inactive
same,Potency,[10],inactive
same,Potency,[9],inactive
Cc1ccc(C(=O)Nc2ccc(S(=O)(=O)O)c3cc(S(=O)(=O)O)cc(S(=O)(=O)O)c23)cc1NC(=O)c1cccc(NC(=O)Nc2cccc(C(=O)Nc3cc(C(=O)Nc4ccc(S(=O)(=O)O)c5cc(S(=O)(=O)O)cc(S(=O)(=O)O)c45)ccc3C)c2)c1,Potency,[1],inactive
same,outcome,[2],inactive
same,Potency,[3],inactive
same,outcome,[4],inactive
same,Potency,[5],inactive
same,max activation,[6],-1.36%
same,Potency,[7],inactive
same,Potency,[8],inactive
CC[N+](CC)(CC(=O)Nc1c(C)cccc1C)Cc1ccccc1 (tested in a mixture with another compound),Potency,[1],inactive
same,outcome,[2],inactive
same,Potency,[3],inactive
same,outcome,[4],inactive
same,Potency,[5],inactive
same,Potency,[9],0.0262 µM (active)
CC(=O)NC(=O)c1ccccc1O,Potency,[1],inactive
same,outcome,[2],inactive
same,Potency,[3],inactive
same,outcome,[4],inactive
same,Potency,[5],inactive
same,max activation,[6],-2.9%
same,Potency,[7],inactive
same,Potency,[8],inactive
same,Potency,[9],inactive
NCCCC[C@H](N[C@@H](CCc1ccccc1)C(=O)O)C(=O)N1CCC[C@H]1C(=O)O,Potency,[1],inactive
same,outcome,[2],inactive
same,Potency,[3],inactive
same,outcome,[4],inactive
same,Potency,[5],inactive
same,max activation,[6],-3.44%
same,Potency,[9],inactive
CCCOC(=O)CC,Potency,[1],inactive
same,outcome,[2],inactive
same,Potency,[3],inactive
same,outcome,[4],inactive
same,Potency,[5],inactive
same,Potency,[10],inactive
same,Potency,[9],inactive
CC(C)(N)C#N,Potency,[1],inactive
same,outcome,[2],inactive
same,Potency,[3],inactive
same,outcome,[4],inactive
same,Potency,[5],inactive
same,Potency,[10],inactive
same,Potency,[9],inactive
Nc1c2c(nc3c1CCC3)CCCC2,Potency,[1],inactive
same,outcome,[2],inactive
same,Potency,[3],inactive
same,outcome,[4],inactive
same,Potency,[5],inactive
same,max activation,[6],-1.69%
same,Potency,[7],inactive
same,Potency,[8],inactive
same,Potency,[9],8.71 µM (active)
CCCCc1nc(Cl)c(CO)n1Cc1ccc(-c2ccccc2-c2nn[nH]n2)cc1,Potency,[1],inactive
same,outcome,[2],inactive
same,Potency,[3],inactive
same,outcome,[4],inactive
same,Potency,[5],inactive
same,max activation,[6],-3.95%
same,Potency,[7],inactive
same,Potency,[8],inactive
CC1(C)OC[C@@H](COC(=O)CCc2ccc(OC[C@@H](O)CNCCNC(=O)N3CCOCC3)cc2)O1,Potency,[1],inactive
same,outcome,[2],inactive
same,Potency,[3],inactive
same,outcome,[4],inactive
same,Potency,[5],inactive
same,Potency,[10],inactive
same,Potency,[9],inactive
COc1cc(C)nc(-n2nc(C)cc2OC)n1,Potency,[1],inactive
same,outcome,[2],inactive
same,Potency,[3],inactive
same,outcome,[4],inactive
same,Potency,[5],inactive
same,max activation,[6],0.673%
CCOC(=O)CCC(=O)OCC,Potency,[1],inactive
same,outcome,[2],inactive
same,Potency,[3],inactive
same,outcome,[4],inactive
same,Potency,[5],inactive
same,Potency,[10],inactive
same,Potency,[9],inactive
CCOC(=O)c1cnc2c(cnn2CC)c1NN=C(C)C,Potency,[1],inactive
same,outcome,[2],inactive
same,Potency,[3],inactive
same,outcome,[4],inactive
same,Potency,[5],inactive
same,Potency,[7],inactive
same,Potency,[8],8.91 µM (active)
O=S(=O)(O)c1cc(O)c(O)c(S(=O)(=O)O)c1,Potency,[1],inactive
same,outcome,[2],inactive
same,Potency,[3],inactive
same,outcome,[4],inactive
same,Potency,[5],inactive
same,Potency,[9],inactive
CCOC(=O)OC(C)OC1=C(C(=O)Nc2ccccn2)N(C)S(=O)(=O)c2ccccc21 (stereo not given),Potency,[1],inactive
same,outcome,[2],inactive
same,Potency,[3],inactive
same,outcome,[4],inactive
same,Potency,[5],inactive
same,max activation,[6],-2.57%
same,Potency,[7],inactive
same,Potency,[8],inactive
same,Potency,[9],inactive
